PubChem BioAssay (EPA / NIEHS)
Activity calls are given as the source filed them. Rule for the calls: active = hit-call score of the fitted dose curve at least 0.9, where 1 is the maximum; inactive = score below 0.9.

target: Paired box protein Pax-6 (Homo sapiens) (UniProt P26367); assay: ATG_Pax6_CIS: Attagene CIS-FACTORIAL HepG2 Assay for human Paired Box 6 (PAX6) (AID 2282956); details: HepG2 CIS-FACTORIAL PAX6 reporter transcription, RNA readout; actives raise or lower the signal
Method: ATG_CIS is a cell-based, multiplexed-readout assay that uses HepG2, a human liver cell line, with measurements taken at 24 hours after chemical dosing in a 24-well plate.ATG_Pax6_CIS is one of 52 assay component(s) measured or calculated from the ATG_CIS assay. It is designed to make measurements of mRNA induction, a form of inducible reporter, as detected with fluorescence intensity signals by Reverse transcription polymerase chain reaction (RT-PCR) and Capillary electrophoresis technology.Data from the assay component ATG_Pax6_CIS was analyzed into 1 assay endpoint. This assay endpoint, ATG_Pax6_CIS, was analyzed with bidirectional fitting relative to DMSO as the negative control and baseline of activity. Using a type of inducible reporter, measures of mRNA for gain or loss-of-signal activity can be used to understand the reporter gene at the transcription factor-level as they relate to the gene PAX6. Furthermore, this assay endpoint can be referred to as a primary readout, because this assay has produced multiple assay endpoints where this one serves a reporter gene function. To generalize the intended target to other relatable targets, this assay endpoint is annotated to the dna binding intended target family, where the subfamily is paired box protein.
Human liver HepG2 cells are transiently transfected with multiple reporter transcription units (MRTUs) in 6-well plates using FuGene 6 reagent (Roche; 3 ml FuGene/1 mg DNA). The MRTU constructs are regulated by a cis-regulating element (promoter). […] A major difference between the CIS and TRANS system is that in CIS activities of endogenous TFs are measured, whereas the TRANS assay evaluates changes in activities of exogenous, chimeric NR-Gal4 proteins. […] At the end of 24 hour incubation, total RNA was isolated using TriZol reagent (Invitrogen). The isolated RNA is then reverse-transcribed using oligo(dT) primer and Mo-MLV reverse transcriptase (Invitrogen) with DNAse I (Ambion) treatment for 30 min. The one-tenth of the produced cDNA was amplified by PCR using Taq DNA polymerase (Invitrogen) and two reporter sequence-specific primers. The PCR products were fluorescently labeled by primer extension with 6-arboxyfluorescein (6-FAM) 5'-labeled reporter sequence-specific primer (2 min at 95 C, 20 s at 68 C and 10 min at 72 C) and these products were digested with 5U of HpaI (New England Biolabs) for 2h at 37 C. The fragments were purified using Qiaquick PCR columns (Qiagen), analyzed on an ABI 3130xL genetic analyzer (Applied Biosystems) with peak positions identified by using a set of X-rhodamine (ROX)-labeled MapMarker1000 molecular weight standards (BioVentures). The raw capillary electrophoresis data was processed using Attagraph software (Attagene).

Paired box protein Pax-6 (Homo sapiens), sequence (P26367 whole entry, looked up): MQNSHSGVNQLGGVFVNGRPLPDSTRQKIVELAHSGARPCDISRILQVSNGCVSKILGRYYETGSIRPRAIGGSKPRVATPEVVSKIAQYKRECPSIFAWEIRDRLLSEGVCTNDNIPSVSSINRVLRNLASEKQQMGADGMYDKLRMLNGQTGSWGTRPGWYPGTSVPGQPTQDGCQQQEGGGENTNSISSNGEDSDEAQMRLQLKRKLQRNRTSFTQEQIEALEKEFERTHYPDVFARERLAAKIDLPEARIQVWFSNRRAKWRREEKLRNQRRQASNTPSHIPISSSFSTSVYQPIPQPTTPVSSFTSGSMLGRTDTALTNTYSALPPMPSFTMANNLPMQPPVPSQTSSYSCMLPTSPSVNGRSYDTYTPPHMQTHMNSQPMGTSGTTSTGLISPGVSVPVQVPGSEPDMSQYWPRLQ

| SMILES | outcome | AC50 |
| --- | --- | --- |
| NC(=O)c1cnccn1 | inactive |  |
| CCCCCCCCCCCCCC(=O)OCC | inactive |  |
| C=CCOC(=O)/C=C\C(=O)OCC=C |  | 26 µM (active) |
| COc1ccccc1NC(=O)CC(C)=O | inactive |  |
| CC(=O)CC(=O)N(C)C | inactive |  |
| CC(C)=CC(=O)O | inactive |  |
| CCCc1ccc(N)cc1 | inactive |  |
| O=C(C=Cc1ccccc1)OCCCc1ccccc1 | inactive |  |
| CCCC(O)C(CC)CO (stereo not given) | inactive |  |
| C=C/C(C)=C/C/C=C(\C)CCC=C(C)C | inactive |  |
| COc1ccccc1O | inactive |  |
| CCO[Si](CCC#N)(OCC)OCC | inactive |  |
| Cc1ccncc1 | inactive |  |
| C1CCCNCC1 | inactive |  |
| C=COCC1CCC(COC=C)CC1 (stereo not given) | inactive |  |
| CC(=O)OC/C=C(C)/C=C/C=C(C)/C=C/C1=C(C)CCCC1(C)C |  | 72.2 µM (active) |
| c1ccc2scnc2c1 | inactive |  |
| Nc1ccn([C@H]2CC[C@@H](CO)O2)c(=O)n1 | inactive |  |
| CC(CCO)CC(C)(C)C (stereo not given) | inactive |  |
| NNC(=O)OCc1ccccc1 | inactive |  |

| SMILES | outcome | AC50 |
| --- | --- | --- |
| O=C1CCC(=O)N1 | inactive |  |
| CCOC(=O)CCCCCCCCC(=O)OCC | inactive |  |
| C=CC(=O)OCC(CO)(COC(=O)C=C)COC(=O)C=C |  | 11.9 µM (active) |
| COc1ccc(C(C)=O)cc1 | inactive |  |
| CC(C)(O)CCc1ccccc1 | inactive |  |
| CC/C=C\CCOC(=O)C(C)C | inactive |  |
| CCCCCCCCOC(=O)c1ccc(O)cc1 | inactive |  |
| CC1(C)[C@H](C=C(Cl)Cl)[C@H]1C(=O)OCc1cccc(Oc2ccccc2)c1 | inactive |  |
| CC(C)(C)c1ccc(S)cc1 | inactive |  |
| CCCCCCCCSCc1cc(C)c(O)c(CSCCCCCCCC)c1 | inactive |  |
| CC(=O)C1C(=O)C=C(C)OC1=O (stereo not given) | inactive |  |
| CC(O)COCC(C)O (stereo not given) | inactive |  |
| CC=CC(=O)C1=C(C)C=CCC1(C)C | inactive |  |
| CC/C=C\CCOC(C)OCC (stereo not given) | inactive |  |
| CC12CCC(C1)C(C)(C)C2O (stereo not given) | inactive |  |
| CC(C)(C)c1cccc(O)c1 | inactive |  |
| CCC(=O)OCC=Cc1ccccc1 | inactive |  |
| CCC(C)COC(=O)CC(C)C (stereo not given) | inactive |  |
| CC(C)(O)C(=O)c1ccc(OCCO)cc1 | inactive |  |
| CCCCCCCCCCCCOC(C)=O | inactive |  |
